Source: PubChem BioAssay (NCI)
The panel holds about 79,000 compounds, 15% with a hit somewhere; the sample as a whole holds those more often. No stated cut-off is given here; in the data, active means growth inhibition above about 70%; inactive means the rest.

What was measured:
[1] = NCI Yeast Anticancer Drug Screen. Data for the rad50 strain (AID 155);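 further: 0% = growth of vehicle-only cultures of the same strain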; settings: S. cerevisiae rad50 strain growth inhibition; at 50.0 µM; stronger effect = higher value
Method in brief: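 Relative growth inhibition (compound vs vehicle) was measured in yeast with a defined repair-gene alteration.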

[2] = NCI Yeast Anticancer Drug Screen. Data for the mec2-1 strain (AID 157); settings: S. cerevisiae mec2-1 strain, at 50.0 µM, stronger effect = higher value
Method in brief: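 Vehicle-treated cultures served as reference for growth inhibition of compound-exposed mec2-1 yeast.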

[3] = NCI Yeast Anticancer Drug Screen. Data for the sgs1 mgt1 strain (AID 161);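 further: 0% = growth of cultures given vehicle only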; settings: S. cerevisiae sgs1 mgt1 strain, at 50.0 µM, stronger effect = higher value
Method in brief: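 Test agents were incubated with a DNA-repair-mutant yeast strain. Growth was then read and compared against vehicle-treated controls.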

[4] = NCI Yeast Anticancer Drug Screen. Data for the cln2 rad14 strain (AID 165);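 further: 0% = growth equal to vehicle treated cultures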; settings: S. cerevisiae cln2 rad14 strain, at 50.0 µM, stronger effect = higher value
Method in brief: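 Each compound was tested on cln2 rad14 yeast. Inhibition of growth was calculated against vehicle-exposed controls.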

[5] = NCI Yeast Anticancer Drug Screen. Data for the bub3 strain (AID 167); settings: S. cerevisiae bub3 mutant strain, at 50.0 µM, stronger effect = higher value
Method in brief: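 Screening used yeast with an engineered genetic alteration affecting cell cycle control. Compound-exposed cultures were compared with vehicle cultures, and reduced growth was taken as inhibition.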

[6] = NCI Yeast Anticancer Drug Screen. Data for the mlh1 rad18 strain (AID 175); settings: S. cerevisiae mlh1 rad18 strain growth inhibition; at 50.0 µM; stronger effect = higher value
Method in brief: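 Vehicle-treated cultures served as the reference for growth inhibition in a yeast strain carrying DNA damage repair alterations exposed to each compound.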

Measured: growth inhibition

O=C1/C(=C/c2cccs2)CCc2ccccc21
inactive: [1] 20.6% | [2] -12.4% | [3] 6.05% | [4] -16.1% | [5] 9.7% | [6] 31.9%

COC(=O)c1ccc([N+](=O)[O-])cc1C(=O)OC
inactive: [1] 4.85% | [2] -16.7% | [3] -42.1% | [4] -12.3% | [5] -52.8% | [6] -3.2%

CCCCCCCC1CCCC1=O (stereo unspecified)
inactive: [1] -32.1% | [2] -53.6% | [3] -37.8% | [4] 5.7% | [5] -31.8% | [6] -0.8%

Cc1ccc([N+](=O)[O-])cc1N1CCNC1=O
inactive: [1] 8.05% | [2] -17.2% | [3] -12.2% | [4] -62.7% | [5] 9% | [6] -21.9%

Cc1cc(Cc2cc(Cc3cc(C)cc(C(C)(C)C)c3O)c(C)cc2C)c(O)c(C(C)(C)C)c1
inactive: [1] 50.4% | [2] 18.4% | [3] 13.3% | [4] -1.75% | [5] -23.4% | [6] 38.5%

CCOC(=O)CCC1(C(=O)OCC)CCCCC1=O (stereo unspecified)
inactive: [1] -16.9% | [2] -20.4% | [3] -48.5% | [4] -16.9% | [5] -25.4% | [6] -23.1%

CC(=O)c1cccc(NC(=O)Nc2cccc3ccccc23)c1
inactive: [1] 0.45% | [2] 5.7% | [3] 14.9% | [4] 2.75% | [5] 15.7% | [6] 2.7%

CCCCCCCCCCCCCCCc1ccc([N+](=O)[O-])c(O)c1
inactive: [1] -2.25% | [2] 33.5% | [3] 7.1% | [4] -8.75% | [5] 51.7% | [6] 35.9%

COC1=CC(=O)C(CC=C(C)C)=CC1=O
inactive: [1] 5.65% | [2] -9.9% | [3] -1.2% | [4] -62.4% | [5] -8.9% | [6] -3.2%

NNC(=O)CCC(=O)Nc1ccc(Cl)cc1Cl
inactive: [1] -19.9% | [2] 0.65% | [3] -8.25% | [4] 26.9% | [5] 5.1% | [6] 30.9%

O=c1cc(O)nc(CO)[nH]1
inactive: [1] -4.15% | [2] -5.75% | [3] -41.9% | [4] -14.7% | [5] 3.9% | [6] 2.6%

O=C1COC(c2ccccc2O)=NN1CCCN1CCCC1
inactive: [1] 12.9% | [2] -23.8% | [3] 21% | [4] -3.4% | [5] 14.1% | [6] 25.3%

CC1(C)OC[C@@H](O)[C@H](C#N)CO1
inactive: [1] 17.6% | [2] 27.6% | [3] 3.75% | [4] 19.6% | [5] -0.95% | [6] -18.1%

CCOc1cc(F)cc([N+](=O)[O-])c1
inactive: [1] -11.6% | [2] 5.3% | [3] -20.9% | [4] -14.9% | [5] 19.1% | [6] 5.7%

COc1cc(C2c3cc4c(cc3OC(NCCc3ccccc3)C2C)OCO4)cc(OC)c1OC (stereo unspecified)
inactive: [1] -15.8% | [2] -41.4% | [3] -0.3% | [4] -25.4% | [5] 0.6% | [6] 11.4%

C/C=C(\c1ccccc1)N1CCOCC1
inactive: [1] 17.9% | [2] -9.15% | [3] -8.6% | [4] -37.5% | [5] 7.1% | [6] 5.25%

COC1(OC)CC2C(=O)N(Cc3ccccc3)C1C(S(=O)(=O)c1ccccc1)C2C(C)S(=O)(=O)c1ccccc1 (stereo unspecified)
inactive: [1] 14.1% | [2] -0.55% | [3] -24% | [4] -35% | [5] -26.7% | [6] 5%

CC(=O)C1C(=O)C(=O)N(c2ccc(S(N)(=O)=O)cc2)C1=O (stereo unspecified)
inactive: [1] -37.3% | [2] 1.3% | [3] 7.6% | [4] -32.7% | [5] -14.2% | [6] 8.05%

C=CCn1c(SC)nc2c(c1=O)CCCC2
inactive: [1] -34.5% | [2] -13.4% | [3] -5.4% | [4] -14.3% | [5] 7.55% | [6] -10.2%

O=C1CCC(O)=C1O
inactive: [1] -7.75% | [2] -11.4% | [3] 2.3% | [4] 26.5% | [5] -2.35% | [6] -0.25%

Cn1nnnc1/C(=C/c1ccccc1)C(=O)O
inactive: [1] 12.9% | [2] -0.15% | [3] 0.1% | [4] -18.9% | [5] 12.1% | [6] 12.2%
